# VDR inh: blocks the human vitamin D receptor | 0.93% of 400,000 active | VDR-SRC2-3 peptide fluorescence polarization, 2 h | Potency, µM, without a hit: max response, negative = inhibition, usual class: inhibitors | P11473 | AID 504847; also: potency is read from the fitted curve at half-maximal effect; % is scaled to controls: 0 for no effect and ±100 for the full control effect
#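 Reagent solutions, kept cold and dark, are dispensed first; compounds are then pinned in at 23 nl, plates briefly spun, and incubated 2 h at ambient temperature. Inhibition of VDR–SRC2-3 peptide binding is read by fluorescence polarization.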
# hERG WT inh: inhibitors of human wildtype KCNH2 potassium channel. 0.37% of 340,000 active. Q12809. U2OS, BacMam KCNH2, thallium flux FluxOr; stronger effect = lower value. activity change, % at 1.84 µM;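 active = maximum activity change below -70%; inconclusive = maximum activity change between -70% and -50%; inactive = maximum activity change above -50%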; also: % is scaled to controls: 0 for no effect and ±100 for the full control effect
#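 U2OS cells were transduced with wild-type KCNH2 virus (2.03 x 10^8 / mL) for 4 h at room temperature, then cultured overnight at 37 C. Thallium flux was read with FluxOr dye. Rate constants were normalized to DMSO controls.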
# PLK1 PBD inh: PLK1 (human) polo-box domain binding inhibition | 2.8% of 360,000 active | Potency, µM, inactives show max response, negative = inhibition, usual class: inhibitors | P53350 | Plk1 PBD binding of FITC phosphopeptide, fluorescence polarization; also: potency is read from the fitted curve at half-maximal effect; series mostly up to about 57 µM; % is scaled to controls: 0 for no effect and ±100 for the full control effect; nearly all actives have a fitted effect of over 65% in size
# CBFb-RUNX1 inh: blocks binding between human CBF-beta and RUNX1; Q01196+Q13951; AlphaScreen CBFb-His/RUNX1-biotin binding, biochemical; Potency, µM (doses to about 59.8 µM), for the others: at the top dose activity, negative = inhibition, usual class: inhibitors; 230,000 tested, under 10 active; also: % of control where 0% means no effect
# Target sequence (Q01196 whole entry, looked up): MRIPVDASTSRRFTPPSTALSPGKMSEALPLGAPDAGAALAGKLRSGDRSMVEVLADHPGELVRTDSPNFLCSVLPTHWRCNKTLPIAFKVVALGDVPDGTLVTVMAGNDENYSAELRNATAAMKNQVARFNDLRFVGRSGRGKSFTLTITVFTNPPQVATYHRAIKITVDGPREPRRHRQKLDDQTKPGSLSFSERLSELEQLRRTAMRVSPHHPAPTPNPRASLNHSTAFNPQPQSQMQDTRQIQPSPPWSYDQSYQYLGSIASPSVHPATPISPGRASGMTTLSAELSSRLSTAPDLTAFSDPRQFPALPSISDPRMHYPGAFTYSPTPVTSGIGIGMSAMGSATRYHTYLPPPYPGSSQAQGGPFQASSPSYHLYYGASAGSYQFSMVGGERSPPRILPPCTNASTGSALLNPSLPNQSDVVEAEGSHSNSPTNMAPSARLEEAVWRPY
# Target sequence (Q13951 whole entry, looked up): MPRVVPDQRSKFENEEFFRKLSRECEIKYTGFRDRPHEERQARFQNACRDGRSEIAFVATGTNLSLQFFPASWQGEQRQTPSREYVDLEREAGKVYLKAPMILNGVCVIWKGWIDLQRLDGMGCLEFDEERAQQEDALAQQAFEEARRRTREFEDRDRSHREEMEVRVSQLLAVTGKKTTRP
#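 Proteins preincubated together for 20 min at RT before compound addition; 15 min later, nickel and streptavidin beads were added and left 90 min prior to AlphaScreen measurement.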
# KCNH2 3.1 block: inhibitors of human KCNH2 3.1 potassium channel isoform | activity change, % (tested at about 1.8 µM) | U2OS KCNH2 3.1, thallium flux FluxOr; stronger effect = lower value | AID 720553 | 0.95% of 340,000 active;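 active = maximum activity change below -70%; inconclusive = maximum activity change from -70% to -50%; inactive = maximum activity change above -50%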;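 also: thallium influx rate constant from kinetic fluorescence after stimulation buffer; % is scaled to controls: 0 for no effect and ±100 for the full control effect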
#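 FluxOr-based Tl+ influx in U2OS cells transduced with KCNH2 3.1 virus; rate constants normalized to DMSO controls.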
# MBNL1 CUG block: blocks human MBNL1 binding to CUG repeat RNA. Q9NR56. TR-FRET MBNL1-His/biotin-(CUG)12 binding, 665/545 ratio. Potency, µM (titrated, usually from 57.5 µM), without a hit: top-dose activity change, negative = inhibition, usual class: inhibitors. 0.036% of 280,000 active. AID 2675; active = well fitted inhibition curve with a large enough effect in the signal ratio, with a control signal flat, not every such curve was filed as active; inconclusive = small, poorly fitted or top-dose-only effect, or effect the other way, or a change in a side signal; inactive = no such curve, though single readings can be large or run the other way; the % refers to the signal ratio; also: potency is read from the fitted curve at half-maximal effect; % is scaled to controls: 0 for no effect and ±100 for the full control effect
#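 Inhibition of protein-RNA binding appears as loss of TR-FRET between terbium anti-His antibody on MBNL1-His and streptavidin-XL665 on biotin-(CUG)12. Activity is normalized to buffer-only and uninhibited-complex controls.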
# Starred values were filed as active, the others as inactive; ? = inconclusive; . = not tested or not shown; ! = repeats disagree; [ ] = another dose, or the depositor's remark. The list is not random: actives were taken first. Their share in the collection is about 3.8%. Unless noted, calls follow the shape of the dose curve; as a rule, active = well fitted curve in the direction sought with a large enough effect; inconclusive = small, poorly fitted or top-dose-only effect, or another doubt; inactive = no such curve, though single readings can be large; an effect the other way counts as inactive or inconclusive.
SMILES,VDR inh,hERG WT inh,PLK1 PBD inh,CBFb-RUNX1 inh,KCNH2 3.1 block,MBNL1 CUG block
COc1cc(NC(=O)CN(C)Cc2cccc(F)c2)c(C)cc1[N+](=O)[O-],?,10,27µM*,3%,-7,0%
Cc1cccc(CNC(=O)CN2C(=O)CCn3nc(-c4cn(C)c5ccccc45)cc32)c1,5%,.,.,.,.,.
CN(Cc1ccco1)c1ncnc2ccc(-c3ccccc3C(F)(F)F)cc12,32µM*,.,.,.,.,.
CCOC(=O)C1(CCOC)CCN(Cc2cccc(OCc3ccccc3)c2)CC1,-8%,0,1%,.,5,0%
CCOC(=O)c1sc(NC(=O)c2ccc(OC)cc2)nc1C,19%,13,7%,-1%,3,-3%
COc1ccc2c(c1)C1=NN(/C(C)=C/C(C)=O)C(c3ccc(F)cc3)C1CC2 (centres undefined),?,-5,2%,10%,-20,0%
CCCCSc1nc2c([nH]1)c(=S)n(C)c(=O)n2C,-12%,-36,-9%,.,8,.
CC(=O)Nc1ccc(S(=O)(=O)NC(CC(=O)NCCc2ccccc2)C(C)C)cc1 (centres undefined),-1%,-26,-7%,1%,-7,-1%
CC(C)(C)C(=O)[C@@H]1[C@@H]2C(=O)N(c3ccc4c(c3)OCCO4)C(=O)[C@@H]2C2c3ccccc3C=CN21 (some centres undefined),-14%,-2,11µM*,-1%,9,16%
CCOc1cc(CNc2ccc(O)cc2)ccc1OCc1ccc(Cl)cc1Cl,32µM*,0,-21%,0%,-9,?
CCOC(=O)c1cnc(SC2CC(=O)N(c3ccc(C)cc3)C2=O)nc1N (centres undefined),-4%,-7,-2%,5%,17,-16%
CC(=O)NC(Cc1ccccc1)C(=O)N1CCN(C(=O)c2cccs2)CC1 (centres undefined),-8%,5,-7%,6%,-94*,-8%
COCC(=O)Nc1nnc(C2CCCCC2)s1,-5%,3,-23%,-5%,30,-15%
CCCCCCCC1=Cc2ccccc2C(CC(=O)c2ccccc2)N1C(=O)OC (centres undefined),.,.,.,1%[13.1 µM],.,.
CN(Cc1ccco1)c1ccnc(-c2cccnc2)n1,45µM*,.,.,.,.,.
Cc1ccc(NC(=O)C2CCN(C(=O)c3cnn(-c4ccccc4)c3-n3cccc3)CC2)cc1C,4%,.,.,.,.,.
N/C(=N\OC(=O)c1cccs1)c1ccc(Cl)cc1,-15%,-1,-3%,15%,-9,0%
CCOC(=O)c1c(C)oc2nc(C)nc(N3CCN(c4cccc(C)c4C)CC3)c12,15%,.,.,.,.,.
Cc1ccsc1CN(C(=O)c1ccc(OCC(C)C)cc1)C1CCS(=O)(=O)C1 (centres undefined),4%,.,.,.,.,.
COc1cccc(CNC(=O)CN2C(=O)N(c3ccc(C)cc3C)S(=O)(=O)c3ccccc32)c1OC,-5%,.,.,.,.,.
OC(CN1CCN(Cc2ccccc2)CC1)c1ccccc1 (centres undefined),-19%,11,-2%,2%,6,2%
Cc1ccc(-c2ccccc2NC(=O)CS(=O)CC(=O)Nc2ccc(C)c(Cl)c2)o1 (centres undefined),45µM*,-11,19µM*,.,5,?
O=C1NC(=O)[C@@]2(CCOc3ccc(F)cc32)N1,-3%,.,.,21%,.,.
C=C(c1ccc(OCCO)cc1)c1ccc(OCCO)cc1,-13%,-1,27µM*,3%,-4,8%
Cc1c(NC(=O)CSC2=C(C#N)C(c3ccccc3F)CC(=O)N2)c(=O)n(-c2ccccc2)n1C (centres undefined),-3%,-3,0%,2%,7,2%
SMILES,VDR inh,hERG WT inh,PLK1 PBD inh,CBFb-RUNX1 inh,KCNH2 3.1 block,MBNL1 CUG block
CC1=[N+](C)c2ccc3ccccc3c2C1(C)C,45µM*,1,-29%,.,1,107%
COc1cccc(Cn2c(C)c(CNCc3cccc(C)c3)c(C(=O)O)c2C)c1,14%,.,.,.,.,.
Cc1ccccc1Cn1c(=O)n(CCc2ccccc2)c(=O)c2sc3ccccc3c21,7%,.,.,.,.,.
COc1ccccc1NC(=O)c1ncoc1-c1ccco1,5%,.,.,.,.,.
N#C/C(=C\c1cccc(Cl)c1)C(=O)c1ccccc1,?,-2,0.84µM*,-12%,15,-8%
Cc1ccc(C)c(OC(=O)CN2C(=O)c3ccccc3C2=O)c1,-10%,-94*,-7%,.,2,11%
O=c1[nH]c(=O)n(Cc2ccco2)c2c1C(C(F)(F)F)(C(F)(F)F)N=C(CCc1ccccc1)N2,4%,2,-1%,-2%,-108*,-2%
CC(C)(C)CC(=O)NC(=S)NCc1ccccc1,-22%,-20,2%,0%,-2,-3%
O=C(CSc1nnc(-c2cccs2)n1-c1ccccc1)Nc1ccccc1,7%,-115*,-1%,0%,-89*,32%
C=CCc1ccc(OCC(O)CN2CCC(Cc3ccccc3)CC2)c(OC)c1 (centres undefined),-7%,-31,-3%,-2%,-86*,5%
O=C(Nc1ccc(-n2nncc2-c2ccccc2)cc1)c1ccccc1,-9%,.,.,.,.,.
CCCCCCCC/C=C\CCCCCCCC(=O)NCCCC(=O)O,-8%,.,.,7%,.,.
CCC(c1ccc(O)c(O)c1)C(CC)c1ccc(O)c(O)c1 (centres undefined),5%,2,?,.,9,.
COc1ccc(Cl)cc1-c1ccc(C(=O)O)o1,112µM*,.,.,12%[89.1 µM],.,.
COc1cc(C(=O)NNC(=O)c2ccccc2OCc2c(C)noc2C)cc(OC)c1OC,-9%,12,-7%,.,-87*,.
CC(O)[C@@H](O)[C@H]1CNc2nc(N)[nH]c(=O)c2N1 (some centres undefined),.,.,.,-3%,.,?
COc1ccc(C2c3[nH]c4ccccc4c3CCN2C(=O)c2ccc(=O)n(C)n2)c(F)c1 (centres undefined),-7%,-7,2%,-27%,0,2%
Cc1ccc(N/N=C(\C#N)C(N)=S)c(C)c1,50µM*,-7,19µM*,-1%,-5,-17%
O=C(Nc1ccccc1)Nc1nncs1,-10%,-3,30µM*,-2%,2,-3%
Cc1oc(-c2ccccc2Cl)nc1CS(=O)CC(=O)NC1CC1 (centres undefined),-17%,-261*,0%,.,8,0%
CC(=O)Oc1ccc(N(C(C)=O)S(=O)(=O)c2ccccc2)c2ccccc12,.,-6,-2%,.,-2,.
O=C(COC(=O)CSc1cc(Cl)ccc1Cl)NCc1ccc2c(c1)OCO2,-18%,4,27µM*,-2%,-2,-11%
O=C(O)c1ccc(N2CCCCC2)cc1,8%,6,0%,6%,13,2%
O=C(O)c1ccc(Nc2ncnc3c2cnn3Cc2ccccc2)cc1,?,-1,30µM*,8%,-6,-9%

# Screening data: PubChem, National Center for Advancing Translational Sciences (NCATS)
